The source of these data is PubChem BioAssay (NCI).

Common to all, as to test: NCI-60 one-dose screen, 48 h (100 = growth as untreated, 0 = no growth, -100 = all killed)
Holding throughout (details): 10 µM

Assay [1] concerns OVCAR-8 ovarian.
The subject of assay [2] is OVCAR-5 ovarian.
Assay [3] relates to OVCAR-4 ovarian.
The test system of assay [4] is SK-OV-3 ovarian.
The test system of assay [5] is IGROV1 ovarian.
Assay [6] has as its system OVCAR-3 ovarian.
The test system of assay [7] is HS 578T breast.
In assay [8] the test system is NCI/ADR-RES ovarian.
Assay [9] deals with T-47D breast.

The panel holds about 83,000 compounds, 20% with a hit somewhere; the sample as a whole holds those more often.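 Percent growth is the endpoint: 0 to 100 indicates growth inhibition (40 means 60% inhibition), 0 means no net growth, and negative values indicate cell death.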 Values without a mark were called inactive. The source made the active and inactive calls. The calls were made as follows: active = growth percent below 10; inactive = the rest.

With `CC(=O)c1cc(Cl)ccc1O`, the growth was 109% in assay [1]; 94.3% in assay [2]; 120% in assay [3]; 111% in assay [4]; 116% in [5]; 102% in assay [6]. The values for the growth in assay [7], in assay [8] and in assay [9] were 104%, 104% and 99.7%, respectively.

Turning to `COc1ccc(NC(=O)CSc2nc3ccccc3c(=O)n2CCc2ccccc2)cc1`, the growth in [1] is 60.7%; in assay [2] it was 101%; in assay [3], 97%; in assay [4], 75.5%; in [5], 82.3%; in [6], 90.4%. For the same compound, the figures for the growth in assay [7], in assay [8] and in assay [9] were 51.2%, 85.2% and 93.3%, respectively.

`O=C(/C=C/c1cc2ccccc2[nH]c1=O)c1ccc2c(c1)OCO2`: the growth in [1] was 96.1%; in assay [2], 104%; in assay [3] it was 88%; in assay [4], 102%; in [5], 92.5%; in [6] it was 102%. Besides, the growth in assay [7] is 93.8%; in assay [8], 105%; in [9], 72.2%.

Turning to `C#Cc1ccc(-n2c(/C=C/c3ccc4ccccc4n3)nc3ncccc3c2=O)cc1`, the growth was -16.4% (active) in assay [1]; -4.33% (active) in assay [2]; -62.4% (active) in assay [3]; 5.05% (active) in assay [4]; -65.6% (active) in assay [5]; -66.8% (active) in [6]. Also, the growth was 11% in [7], -6.13% (active) in assay [8] and -51.9% (active) in assay [9].

Consider `COc1cc(Nc2ncnc(Nc3ccc4c(n3)NC(=O)C(C)(C)O4)n2)cc(OC)c1OC`, for which the growth in [1] is 24.1%; in assay [2] it was 29.3%; in assay [3] it was 39.8%; in assay [4], -19.6% (active); in assay [5] it was -46.1% (active); in assay [6], 35.9%. Besides, the growth was -20.4% (active) in assay [7], 34.2% in assay [8] and 34.5% in assay [9].

For the compound `CCOC(=O)C(=Cc1ccc(Br)cc1)C(=O)OCC`, the growth in assay [1] was -22.4% (active); in assay [2], 5.97% (active); in [3], 0.0605% (active); in [4] it was 34%; in assay [5] it was -82.1% (active); in assay [6], -35.1% (active). The growth in assay [7] is -16.3% (active); in assay [8] it was 10.6%; in assay [9] it was -16.7% (active).

As to `COc1cc2c(cc1OCCCN1CCN(c3ncnc4ccccc34)CC1)N=CC1CCCN1C2=O` (centres undefined), the growth in [1] was -54.7% (active); in assay [2], 17.7%; in assay [3] it was 4.86% (active); in [4] it was 19.8%; in [5], -28.9% (active); in [6], -35.2% (active). The growth in assay [7] is -57.6% (active); in [8], 15.9%; in [9] it was 25%.

`CC(C)=CCc1ccc(O)c(=O)cc1C(C)C`: the growth in [1] was 12.4%; in assay [2], 52.4%; in assay [3], 31.2%; in assay [4], 18.5%; in assay [5] it was 1.88% (active); in assay [6], 43.4%. Besides, the results for the growth in [7], in assay [8] and in assay [9] were 72.7%, 1.61% (active) and 20.4%, respectively.

Regarding `COc1ccc(/C=C2/CN(CCC#N)C/C(=C\c3ccc(OC)cc3)C2=O)cc1`, the growth was 1.11% (active) in assay [1]; 59.7% in [2]; 17.3% in assay [3]; 13.4% in assay [4]; 7.88% (active) in assay [5]; -26% (active) in [6]. In addition, the growth is 33.1% in [7] and 7.02% (active) in [8].

Consider `CCn1cc(C(=O)O)c(=O)c2cnc(N3CCCC3)nc21`, for which the growth in assay [1] is 101%; in assay [2], 103%; in assay [3], 105%; in [4], 108%; in assay [5], 103%; in [6], 119%. The growth in assay [7] is 99.9%; in assay [8], 102%; in assay [9] it was 99.1%.

As to `CN(C)CC(O)c1ccc2cc(Br)c3ccccc3c2c1` (centres undefined), the growth is 79.7% in assay [1]; 68.4% in assay [2]; 84.9% in assay [3]; 95.4% in assay [4]; 22.5% in [5]; 81% in assay [6]. The growth in assay [7] was 74.9%; in [8], 59.7%; in assay [9] it was 69.4%.

`Cc1ccc(NC(=O)CSc2nc3ccccc3c(=O)n2CCc2ccccc2)c(C(=O)O)c1`: the growth is 100% in assay [1]; 111% in assay [2]; 103% in assay [3]; 93.6% in [4]; 94.1% in [5]; 115% in assay [6]. Moreover, the growth in assay [7] was 106%; in assay [8], 118%; in [9], 96.2%.

Regarding `Cc1cc(N(CCCNc2ccnc3cc(Cl)ccc23)Cc2ccc3c(c2)OCO3)nc(N2CCOCC2)n1`, the growth in [1] was 31.7%; in assay [2], 77.4%; in assay [3], 23.1%; in assay [4], 90.5%; in [5], 10.9%; in assay [6], -6.27% (active). Besides, the figures for the growth in assay [7], in assay [8] and in assay [9] were 34.3%, 46.9% and 0.442% (active), respectively.

As for `CCN(CC)CCC(CNc1c(C)cnc2cc(Cl)ccc12)c1ccc(Cl)cc1` (centres undefined), the growth in assay [1] is 61.8%; in [2], 54.6%; in assay [3], 56.6%; in [4], 81.7%; in assay [5], 46.4%; in assay [6], 70.8%. For the same compound, the values for the growth in assay [7], in assay [8] and in assay [9] were 70.1%, 59% and 59.6%, respectively.

With `CN(CCc1ccccn1)c1ccccc1`, the growth in [1] is 102%; in assay [2], 94%; in assay [3] it was 98.5%; in assay [4] it was 112%; in assay [5], 103%; in [6] it was 131%. The figures for the growth in assay [7], in assay [8] and in assay [9] were 107%, 105% and 97.4%, respectively.
